Bioassay records: PubChem, National Center for Advancing Translational Sciences (NCATS)
Only a selection was taken, and hits are over-represented in it overall.
Sm TGR inh = qHTS Assay for the Inhibitors of Schistosoma Mansoni Peroxiredoxins. AID 485364, 2010. hit rate 3% among 360,000. Schistosoma mansoni thioredoxin glutathione reductase (TGR), Q962Y6. purified TGR, DTNB reduction, TNB absorbance 405 nm. Potency, µM (titrated, usually from 114 µM), for inactives: top-dose activity change, negative = inhibition, actives largely listed as inhibitors; further: potency means the concentration at half of the fitted maximal effect; on the % scale 0 is the no-effect control and ±100 the full control effect; nearly all actives have a fitted effect of over 60% in size
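TGR 20 nM + NADPH 100 uM (dispensed conc.), cpd preinc 15 min RT; start with NADPH (500 uM addition) then DTNB (15 mM addition). Kinetic TNB absorbance, 405 nm filter. Four-parameter Hill fit across titration.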
TbPYK inhibitor = qHTS of Trypanosoma Brucei Inhibitors | TbPYK enzyme, Kinase-Glo Plus ATP luminescence, 45 min | Potency, µM (doses to about 76.8 µM), for inactives: at the highest dose activity, negative = inhibition, usual class: inhibitors | hit rate 0.12% among 410,000; further: potency means the concentration at half of the fitted maximal effect; on the % scale 0 is the no-effect control and ±100 the full control effect; nearly all actives have a fitted effect of over 50% in size
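Readout: single end-point luminescence (Kinase-Glo Plus, 10 min). Reaction conditions were TbPYK/substrate plus 130 uM ADP, 45 min at RT, pH 7.2 TEA buffer. No-enzyme wells served as controls, and data were normalized before concentration-response fitting.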
Cycloheximide cs = Cycloheximide Counterscreen for Small Molecule Inhibitors of Shiga Toxin. cell reporter, cycloheximide protein synthesis inhibition counterscreen. hit rate 12% among 300,000. max response, %; in the data active means max response mostly above about 13%, no sharp cut-off; inactive means mostly below about 14%; further: read at 38.3 µM for the half of the compounds with a filed dose; 0% is about no effect
Shiga toxin inh = A qHTS for Small Molecule Inhibitors of Shiga Toxin; AID 2315, 2010; Vero cells, Shiga toxin protein synthesis inhibition reporter; hit rate 9.2% among 290,000; inhibition, % at 38.7 µM; in the data active means inhibition mostly above about 28%, no sharp cut-off; inactive means mostly below about 43%; further: 0% is about no effect
LmPK inh = qHTS Assay for Inhibitors of Leishmania Mexicana Pyruvate Kinase (LmPK). purified LmPK, Kinase-Glo ATP luminescence, 1 h. Q27686. Potency, µM (top dose mostly 57.5 µM), inactives show top-dose activity change, negative = inhibition, hits mostly inhibitors. hit rate 0.37% among 290,000; further: potency means the concentration at half of the fitted maximal effect; on the % scale 0 is the no-effect control and ±100 the full control effect
Target sequence (Q27686 whole entry, looked up): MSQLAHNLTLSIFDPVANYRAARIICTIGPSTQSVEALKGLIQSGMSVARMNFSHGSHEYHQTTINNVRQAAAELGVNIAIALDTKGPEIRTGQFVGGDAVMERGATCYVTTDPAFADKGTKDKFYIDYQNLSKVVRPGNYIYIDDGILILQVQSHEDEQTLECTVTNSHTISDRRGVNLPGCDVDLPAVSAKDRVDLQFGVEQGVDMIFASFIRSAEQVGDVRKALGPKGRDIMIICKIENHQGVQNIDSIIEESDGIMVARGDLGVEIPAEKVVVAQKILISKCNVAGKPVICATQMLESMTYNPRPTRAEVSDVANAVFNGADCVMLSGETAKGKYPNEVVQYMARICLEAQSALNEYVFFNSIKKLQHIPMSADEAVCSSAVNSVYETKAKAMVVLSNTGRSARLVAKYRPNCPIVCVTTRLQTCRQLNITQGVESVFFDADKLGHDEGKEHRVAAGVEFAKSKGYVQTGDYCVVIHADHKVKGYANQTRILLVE
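Screened at intermediate enzyme activity to detect both inhibitors and activators: LmPK at 0.1 nM, with a 0.5 nM enzyme column as activation reference. PEP 0.5 mM, ADP 0.1 mM; ATP detected by luminescence after 1 h.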
Giardia FBPA inh = qHTS Assay for Inhibitors of Fructose-1,6-bisphosphate Aldolase from Giardia Lamblia; hit rate 0.71% among 290,000; Potency, µM (doses to about 59.6 µM), without a hit: at the highest dose activity, negative = inhibition, hits mostly inhibitors; A8B2U2; purified Giardia FBPA; further: potency means the concentration at half of the fitted maximal effect; on the % scale 0 is the no-effect control and ±100 the full control effect; nearly all actives have a fitted effect of over 55% in size
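40 nM FBPA preincubated 10 min at RT with compound (up to 57.5 uM final), then substrate plus GAPDH/TPI/NAD/arsenate coupling and diaphorase/resazurin added. Fluorescence read after 20 min at RT, 525/598 nm.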
An asterisk follows results filed as active; u = inconclusive; x = no result given; + = active, no number; [ ] = remark or other dose. Unless noted, the call rests on the fitted dose curve; in most records, active means well fitted curve in the direction sought with a large enough effect; inconclusive means small, poorly fitted or top-dose-only effect, or another doubt; inactive means no such curve, though single readings can be large; an effect the other way counts as inactive or inconclusive.

SMILES	Sm TGR inh	TbPYK inhibitor	Cycloheximide cs	Shiga toxin inh	LmPK inh	Giardia FBPA inh
COc1ccc2c(c1)CC(C(=O)N1CCC(C(N)=O)CC1)CO2 (configuration not stated)	-3%	-3%	x	x	x	x
COc1ccc(NC(=O)N/C=C/c2ccco2)cc1	14µM*	-7%	1	25	2%	-24%
COc1ccc(-n2nc3ccc(N)cc3n2)cc1Cl	1%	6%	28*	x	-4%	u
CC1CN(C(=O)COC(=O)Cc2ccc(Cl)cc2)CC(C)O1 (configuration not stated)	-22%	2%	x	x	x	x
CCOC(=O)NN=C1c2ccccc2-c2ccccc21	-16%	2%	-1	11	-2%	7%
CNC(=O)c1cnn(-c2nc(-c3ccc(OC)cc3)cs2)c1C(F)(F)F	4%	4%	7	-6	-1%	2%
COc1ccc(OC)c(/C=C(/C#N)c2nc(-c3ccc(-c4ccccc4)cc3)cs2)c1	2%	1%	x	x	x	x
COc1cc(/C=N/N=C(\N)c2nonc2N)ccc1O	-7%	-8%	24*	61*	-9%	3%
COc1ccc(Br)cc1-c1noc(-c2ccncc2)n1	5%	3%	11	-18	-7%	-1%
Cc1c(N=Cc2c(O)n(C)c(=O)[nH]c2=O)c(=O)n(-c2ccccc2)n1C	7%	0%	1	-6	5%	3%
COc1cc(OC)c(N(C)C(=O)c2nn(C)c3c2CSc2ccccc2-3)cc1Cl	-2%	-2%	x	x	x	x
CS/C(N)=N/N=C/c1ccc([N+](=O)[O-])cc1	-10%	-6%	30*	75*	-11%	u
O=Nc1ccc(NOC(=O)c2ccccc2)cc1	5%	u	44*	47*	13µM*	-12%
CCOC(=O)C1(Cc2cccc(OC)c2)CCCN(C(=O)c2cc(C)oc2C)C1 (configuration not stated)	-31%	0%	39*	76*	7%	x
COc1ccc(NC(=O)COc2ccc(/C=N/NC(=O)c3cccnc3)cc2OC)cc1	7%	1%	10	32*	2%	3%
Cc1c(CC(=O)N2CCC(O)CC2)c(=O)oc2cc3c(cc12)CCC1(CCCCC1)O3	x	-2%	x	x	x	x
Cc1ccsc1/C=C(\C(=O)c1ccc(OC(C)C)cc1)c1nc2ccccc2o1	6%	-1%	122*	+	6%	6%
Cc1oc(-c2ccc(C(=O)NCc3ccc(Cl)cc3)cc2)nc1CS(=O)(=O)c1ccccc1	u	-14%	x	x	x	x
O=[N+]([O-])c1ccc(N2CCN(CCOc3nonc3-c3ccccc3)CC2)c(Cl)c1	0%	0%	15	-3	-1%	x
CCOc1ccc(/C=N/Nc2ccccn2)cc1	5%	-5%	34*	70*	u	5%
COc1ccc(/C(N)=N/OC(=O)c2cccc([N+](=O)[O-])c2)cc1OC	-20%	-8%	1	-19	4%	4%
COc1cccc(/C=C/c2nc(C#N)c(NCCc3ccc(OC)c(OC)c3)o2)c1	4%	-8%	x	x	x	x
COc1ccc(NC(=O)CN(Cc2ccccc2)S(=O)(=O)c2ccc(C)cc2)cc1Cl	-9%	4%	x	x	x	x
COc1ccc(CCN(Cc2ccccn2)C(=S)Nc2ccc(C)cc2)cc1OC	17%	3%	-3	-3	4%	-4%
CCC(=O)Nc1cccc(C(=O)/C=C/c2cccs2)c1	x	-4%	37*	85*	-3%	4%
O=C(/C=C/c1ccco1)Oc1cc(Br)cc(/C=N/NC(=O)c2ccccc2O)c1	-6%	2%	39*	22	6%	-8%
O=C(/C=C/c1ccc([N+](=O)[O-])s1)N1CCCC1	28µM*	1%	-2	10	0%	-5%
NS(=O)(=O)c1ccc(CCNC(=O)c2ccc3nccnc3c2)cc1	x	-9%	x	x	x	x
